# Unmarked numbers belong to inactive results. Calls of active or inactive are those of the source. The call rests on the fitted dose curve; in most records, active means well fitted curve in the direction sought with a large enough effect in the repeat runs; inconclusive means weak or mixed curves; inactive means flat fitted curve, though single readings scatter.
# Assay: qHTS assay to test for compound auto fluorescence at 535 nm (green) in HEK293 cell free culture (AID 720682)
# Details: cell-free medium, green autofluorescence 485/535 nm, active compounds read high; series mostly up to 91.3 µM
# From the text: U.S. Tox21 Program National Center for Advancing Translational Sciences [NCATS] NIH Chemical Genomics Center [NCGC] U.S. Environmental Protection Agency [EPA] National Institutes of Environmental Health Sciences [NIEHS] National Toxicology Program [NTP] U.S. Food and Drug Administration [FDA] Tox21 Assay Overview: Compound auto fluorescence often interferes with screening of the compound library against various biological targets and signaling pathways. Some of these compounds may have fluorophoric properties. Such properties may interfere with the assay outputs resulting in false positives and/or negatives. To decrease such complications and ensure the compound activities are relevant in terms of biological response, the Tox21 10K compound library was screened for auto fluorescence. From the fluorophores used as reporter signals in our screening assays, the auto fluorescence equivalencies of compounds against three fluorophores have been evaluated: Triamterene, Fluorescein and Rose Bengal sodium for blue, green and red fluorescence, respectively. The fluorescence intensities were measured using Excitation/Emission wavelengths at 405/460nm, 485/535nm and 540/590nm for blue, green and red labels, respectively. This assay includes the green fluorescence data.
# Tox21 Assay Protocol Summary: 5 uL of culture medium (DMEM containing 10% FBS) per well was dispensed into black wall/clear bottom 1536-well plates using a Multidrop Combi Dispenser (ThermoFisher Scientific, Waltham, MA). After 23 nL compound or DMSO vehicle was transferred into assay plate by a pintool work station (Kalypsys, San Diego, CA), fluorescence intensities in the assay plates were measured by an Envision (PerkinElmer, Shelton, CT) plate reader using three labels for measuring blue, green and red fluorescence at […] 460, 535 and 590nm respectively.
# On the % scale 0 is the no-effect control and ±100 the full control effect.
SMILES,outcome,activity change
NCCN1CCOCC1,inactive,–
CC(C)N(c1ccccc1)C(C)C,inactive,–
CCCC(=O)C(C)=O,inactive,–
O=C(NCCN1CCOCC1)c1ccc(Cl)cc1,inactive,–
CC(=O)CCCCn1c(=O)c2c(ncn2C)n(C)c1=O,–,0.0172% [at 18.6 µM]
O=C(Nc1ccc(Cl)c(Cl)c1)C1CC1,inactive,–
CCCOC(=O)C(C)O (stereo not given),inactive,–
COC(=O)[C@@H]1[C@H]2C[C@H]3c4[nH]c5ccccc5c4CCN3C[C@@H]2CC[C@@H]1O,inactive,–
CC(=O)/C=C/C1C(C)=CCC(C)C1(C)C (stereo not given),inactive,–
CC(C)(C)OC(=O)c1ccc(O)cc1,inactive,–
CC(C)(C)NC(N)=O,inactive,–
CC(C)(C)c1cc(CCC(=O)NN)cc(C(C)(C)C)c1O,inactive,–
O=S(=O)(O)CCN1CCN(CCO)CC1,inactive,–
O=C(OCC1(COC(=O)c2cccnc2)CCCC(COC(=O)c2cccnc2)(COC(=O)c2cccnc2)C1O)c1cccnc1,inactive,–
CC(=O)OC(C)OC(=O)C(C)c1ccc(-c2ccccc2)c(F)c1 (stereo not given),inactive,–
CC(C)(C)c1n[nH]c(=S)n(N)c1=O,inactive,–
NS(=O)(=O)c1ccc(NC(=O)CCC(=O)O)cc1,inactive,–
O=C1CCCC(=O)O1,inactive,–
CCOCCOCCOCC,inactive,–
CN1CCN(CC(=O)N2c3ccccc3C(=O)Nc3cccnc32)CC1,inactive,–

SMILES,outcome,activity change
CN1C(C)(C)CCCC1(C)C,inactive,–
C=CCCCCCCCCCCCC,inactive,–
CC(=O)c1sc(C)nc1C,inactive,–
CCCC/C=C\CCCCCCCCCC=O,inactive,–
C=C(C)C(=O)OCCN(CC)CC,inactive,–
CC(=O)NCc1c(I)c(NC(C)=O)c(I)c(C(=O)O)c1I,inactive,–
C[Si](C)(C)C,inactive,–
O=C(CCN1CCN(CCO)CC1)N1c2ccccc2Sc2ccc(C(F)(F)F)cc21,inactive,–
O=C(NCC(O)CO)c1c(I)c(C(=O)NCC(O)CO)c(I)c(N(CCO)C(=O)CO)c1I (stereo not given),–,-0.0517% [at 18.6 µM]
O=P(O)(O)OP(=O)(O)O,inactive,–
C=C(C)C(=O)OCCOP(=O)(O)OCCOC(=O)C(=C)C,inactive,–
N[C@@H](CCC(=O)N[C@@H](CS)C(=O)NCC(=O)O)C(=O)O,inactive,–
CCNC(=O)C1CC(C)CCC1C(C)C (stereo not given),inactive,–
CCO[Si](CCCS)(OCC)OCC,inactive,–
COC(=O)CCCCCCCC(=O)OC,inactive,–
O=C(OCC(COC(=O)c1cccnc1)(COC(=O)c1cccnc1)COC(=O)c1cccnc1)c1cccnc1,inactive,–
CCCCCCN,inactive,–
CCCCCCOc1ccccc1C(N)=O,inactive,–
CCOC(=O)c1ncn2c1CN(C)C(=O)c1cc(F)ccc1-2,inactive,–
COc1cc2c(cc1OC)[C@@H]1CC(=O)[C@@H](CC(C)C)CN1CC2,inactive,–

# Source: PubChem BioAssay (Tox21)
